This is an account of results in ChEMBL document CHEMBL5308504, “Tm Shift (DSF) assay results for EUbOPEN Chemogenomics Library” (2023).

The target in assay [1] is Bromodomain-containing protein 4 (Homo sapiens) (UniProt O60885). The following applies: Compound concentration 20.0 uM, Protein concentration 2.0 uM, Result type QC Liability.
Assay [2] has as its target T1, Transcription intermediary factor 1-alpha (Homo sapiens) (UniProt O15164).
T1 sequence (whole entry): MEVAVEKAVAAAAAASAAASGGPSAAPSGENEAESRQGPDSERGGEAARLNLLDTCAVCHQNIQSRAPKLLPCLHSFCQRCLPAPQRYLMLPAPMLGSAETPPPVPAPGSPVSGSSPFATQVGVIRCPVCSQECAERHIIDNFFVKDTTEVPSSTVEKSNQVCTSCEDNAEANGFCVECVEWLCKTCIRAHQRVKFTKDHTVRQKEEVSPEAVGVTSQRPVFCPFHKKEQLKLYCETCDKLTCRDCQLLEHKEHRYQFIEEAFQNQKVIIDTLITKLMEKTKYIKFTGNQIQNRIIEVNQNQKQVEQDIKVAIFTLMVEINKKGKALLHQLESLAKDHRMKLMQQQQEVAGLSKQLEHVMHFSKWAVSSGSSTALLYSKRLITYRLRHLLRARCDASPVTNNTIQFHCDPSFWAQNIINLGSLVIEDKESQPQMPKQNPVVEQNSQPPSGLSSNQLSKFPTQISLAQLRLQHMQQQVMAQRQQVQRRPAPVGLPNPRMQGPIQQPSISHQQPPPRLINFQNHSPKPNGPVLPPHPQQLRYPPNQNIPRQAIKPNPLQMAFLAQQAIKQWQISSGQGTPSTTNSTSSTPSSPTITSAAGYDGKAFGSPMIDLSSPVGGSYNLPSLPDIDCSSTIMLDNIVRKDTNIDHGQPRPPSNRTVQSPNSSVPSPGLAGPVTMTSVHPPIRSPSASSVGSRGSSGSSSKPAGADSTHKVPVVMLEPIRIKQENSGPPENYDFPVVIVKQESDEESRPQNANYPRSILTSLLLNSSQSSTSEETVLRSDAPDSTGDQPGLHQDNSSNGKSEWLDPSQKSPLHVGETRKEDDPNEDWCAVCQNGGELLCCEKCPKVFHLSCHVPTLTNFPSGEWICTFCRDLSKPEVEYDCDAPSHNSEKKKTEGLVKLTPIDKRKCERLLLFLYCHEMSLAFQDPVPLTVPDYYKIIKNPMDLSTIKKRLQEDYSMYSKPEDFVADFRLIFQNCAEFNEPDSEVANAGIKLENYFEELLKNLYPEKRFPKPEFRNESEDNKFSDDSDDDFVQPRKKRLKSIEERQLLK
The following applies: Compound concentration 20.0 uM, Protein concentration 2.0 uM, Result type QC Liability.

Where “and” joins values, the source holds several entries; their conditions need not be identical. Equal values may be shown once.

By ΔTm is commonly meant the change in melting temperature against a reference sample. Consider `CC1CNCCc2c1nc1ccnn1c2N1CC(C(=O)N2CCC(C)(C)C2)C1` (centres undefined), for which the ΔTm in assay [1] was -3.66 °C; in assay [2] it was 0.37 °C.
For `CCOc1ccc(S(=O)(=O)Nc2ccc(Cl)cc2C#Cc2cnc(C(=O)O)cc2OC)c2ncccc12`, the values for the thermal shift (ΔTm) in assay [1] and in assay [2] were -1.6 °C and 0.27 °C, respectively.
`CC(C)NC(=O)[C@H]1CCC[C@H]1Nc1nc(Nc2ccc(CN(C)C)cc2)ncc1Br`: the shift in melting temperature (ΔTm) in assay [1] was -3.19 °C; in assay [2], -4.42 °C.
With `CCN1C(=O)c2cc(C)ccc2N(C)c2ncccc21`, the shift in melting temperature (ΔTm) in assay [1] is -1.19 °C; in assay [2], 0.2 °C.
Turning to `CN1CCc2cc(Nc3ncc(C(F)(F)F)c(NCc4cc[nH]n4)n3)ccc2C1`, the ΔTm in assay [1] is -1.83 °C; in assay [2] it was -1.85 °C.
Consider `CC(C=CC1=C(C)CCCC1(C)C)=CC=CC(C)=CC(=O)O`, for which the results for the thermal shift (ΔTm) in assay [1] and in assay [2] were -5.12 °C and -4.24 °C, respectively.
Take `CN(C)C(=O)c1sc2nc(N3CCC(S(C)(=O)=O)CC3)cc(C(F)(F)F)c2c1N`: the ΔTm was -3.42 °C and 1.01 °C in assay [1]; 0.17 °C and 0.19 °C in assay [2].
Take `CCc1cc2c(cc1N1CCC(N3CCOCC3)CC1)C(C)(C)c1[nH]c3cc(C#N)ccc3c1C2=O`: the ΔTm in assay [1] was -2.92 °C; in assay [2], -0.86 °C.
For `COc1cc(Oc2nc(-c3ccc(NC(=O)C4CCOC4)cc3)nn3c(C)nc(C)c23)cc(OC)c1OC` (centres undefined), the thermal shift (ΔTm) is -1.75 °C in assay [1] and 0.42 °C in assay [2].
Taken in the same sequence, the figures for `Cn1cnc(Cn2ccc3ccc(CNCc4[nH]c5ccccc5c4[C@@H]4NC(=O)c5ccc(O)cc54)cc32)c1` were -1.28 °C and 0.32 °C.
Turning to `Cn1cc(-n2cnc3c(NCc4nc5cc(Cl)c(Cl)cc5[nH]4)nc(N4CCOCC4)nc32)cn1`, the figures for the thermal shift (ΔTm) in assay [1] and in assay [2] were 0.71 °C and -0.85 °C, respectively.
`COc1cnccc1Nc1nc(-c2nn(Cc3c(F)cc(OCCO)cc3F)c3ccccc23)ncc1OC`: the ΔTm in assay [1] is 0.84 °C; in assay [2], -4.33 °C.
With `CSc1ccc(C(=O)/C=C/c2cc(C)c(OC(C)(C)C(=O)O)c(C)c2)cc1`, the ΔTm in assay [1] was -3.49 °C; in assay [2], -3.46 °C.
Taken in the same sequence, the figures for `Cc1ccc(-n2nc(C(C)(C)C)cc2NC(=O)Nc2ccccc2F)cc1` were -1.72 °C and -1.64 °C.
`Cc1nc2ccccc2c(-c2ccc3c4c(ccnc24)CCO3)c1[C@H](OC(C)(C)C)C(=O)O`: the ΔTm was -1.5 °C in assay [1] and 0.24 °C in assay [2].
For the molecule `COc1cc2nc([C@@H]3CCCS(=O)(=O)C3)n(C)c2cc1NC(=O)c1cccc(C(C)(F)F)n1`, the thermal shift (ΔTm) in assay [1] turned out to be 0.39 °C; in assay [2], 0.7 °C.
Turning to `CCOC(=O)C1Cc2ccccc2CN1C(=O)c1ccc(SC)s1` (centres undefined), the ΔTm in assay [1] is -2.7 °C; in assay [2], -3.41 °C.
Taken in the same sequence, the figures for `C[C@H](NC(=O)c1cnc2n1[C@](C)(Cc1ccc(C#N)cc1)C(=O)N2c1cc(Cl)c(F)c(Cl)c1)C(=O)NC1(c2ccccn2)CC1` were 5.21 °C and 0 °C.
Turning to `Cc1cc2c(-c3ccco3)cnc(N[C@H]3CCN(C)C[C@@H]3C(=O)NC3CCCCC3)c2[nH]c1=O`, the ΔTm in assay [1] is 3.29 °C; in assay [2] it was -2.71 °C.
Taken in the same sequence, the figures for `CNC(=O)c1c[nH]c2ccc(Nc3nccc(-c4ccccn4)n3)cc12` were -1.78 °C and -0.94 °C.
Taken in the same sequence, the figures for `COc1cc(-c2cn(C)c(=O)c3cnccc23)c(OC)cc1CN(C)C` were -0.72 °C and 0.32 °C.
`CC1(C)Cc2nc(C3CCCC3)c([C@@H](F)c3ccc(C(F)(F)F)cc3)c(C3CCCCC3)c2[C@@H](O)C1`: the shift in melting temperature (ΔTm) in assay [1] turned out to be 0.17 °C; in assay [2], 0.34 °C.
For `O=C(CCCN1CCC(O)(c2ccc(Cl)cc2)CC1)c1ccc(F)cc1`, the results for the thermal shift (ΔTm) in assay [1] and in assay [2] were -3.1 °C and -2.64 °C, respectively.
Consider `COc1cc(N(C)c2ccnc3ccc(C(F)(F)F)cc23)cc(OC)c1OC`, for which the thermal shift (ΔTm) was -0.67 °C in assay [1] and -4.07 °C in assay [2].
As to `CP(C)(=O)c1ccc(CNC(=O)C2CCN(S(=O)(=O)c3cc(Cl)cc(Cl)c3)CC2)cc1`, the results for the ΔTm in assay [1] and in assay [2] were -2.43 °C and 0.94 °C, respectively.
On to `CC1CCN(c2ccnc(NCc3cn(C)cn3)n2)CC1`, for which the ΔTm in assay [1] was -1.06 °C; in assay [2], -0.77 °C.
Turning to `COc1ncc(-c2cc(-c3ncc(CN4C[C@@H](C)O[C@@H](C)C4)o3)c3cn[nH]c3c2)cc1NS(C)(=O)=O`, the ΔTm in assay [1] was 0.37 °C; in assay [2], -1.87 °C.
In the case of `CC(C)c1cnc(NC(=O)Cc2ccccc2)s1`, the shift in melting temperature (ΔTm) in assay [1] is -1.14 °C; in assay [2] it was -1.45 °C.
Regarding `CN(C)[C@H]1CCc2nc(NC(=O)c3cccc(Cn4cc(-c5ccc(C#N)cc5)cn4)c3)sc2C1`, the ΔTm in assay [1] was -1.88 °C; in assay [2], -2.75 °C.
Turning to `CC(C)C(=O)N1CCC(c2cn(C)c3ncc(NC(=O)c4cccc(C#N)c4)c(C(F)(F)F)c23)CC1`, the ΔTm in assay [1] was -2.27 °C; in assay [2] it was -2.5 °C.
Taken in the same sequence, the figures for `COc1ccccc1Nc1nc(-c2nn(Cc3c(F)cc(OCCCO)cc3F)c3ccccc23)ncc1OC` were -0.6 °C and -1.94 °C.
With `CN(C)C(=O)Cn1cc(-c2nc([C@@](C)(c3ccc(-c4cnc(N)nc4)cc3)C3CC3)no2)cn1`, the thermal shift (ΔTm) in assay [1] is -1.9 °C; in assay [2] it was 0.31 °C.
On to `COCCN(C)c1ccc(NC(=O)/C=C(\C)c2ccc3ccccc3c2)c(C(=O)O)c1`, for which the ΔTm in assay [1] is -1.96 °C; in assay [2] it was -0.91 °C.
Taken in the same sequence, the figures for `Cn1cc(Nc2nccc(N3CC4CCC(C3)N4C(=O)[C@@H]3CC3(F)F)n2)cn1` were -1.13 °C and -1.71 °C.
Take `CN1CCC(F)(Cn2cnc(-c3ccc(F)cn3)c2-c2ccnc3[nH]ccc23)CC1`: the results for the ΔTm in assay [1] and in assay [2] were -2.6 °C and -2.99 °C, respectively.
As to `Cc1cc(SCc2sc(-c3ccc(C(F)(F)F)cc3)nc2C)ccc1OCC(=O)O`, the thermal shift (ΔTm) is -3.91 °C in assay [1] and -2.79 °C in assay [2].
Consider `FC(F)(F)c1ccc(CNc2ccc(Cc3c[nH]c4ncc(Cl)cc34)cn2)cn1`, for which the ΔTm turned out to be 2 °C in assay [1] and 1.98 °C in assay [2].
